Source: PubChem BioAssay
hNpr1 antagonist – Natriuretic polypeptide receptor (hNpr1) antagonism - Primary qHTS; Potency, µM (top dose mostly 46.3 µM), inactives show at the highest dose activity change, negative = inhibition, most hits filed as inhibitors; hit rate 1.6% among 76,000; AID 1347048, 2019; HEK293 hNpr1 GloSensor cGMP, ANP-stimulated luminescence; Atrial natriuretic peptide receptor 1 (Homo sapiens), P16066; calls by dose curve; note: % is set by controls: 0 for no effect and ±100 for the full control effect; nearly all actives have a fitted effect of over 60% in size
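HEK293 cells stably expressing human Npr1 and cGMP GloSensor pGS-40F, loaded 2 h with 2% GloSensor reagent, given compound 30 min at room temperature. Luminescence read before and 20 min after 0.1 nM hNppA.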
NIH3T3 tox – Cytotoxic Profiling in NIH 3T3 Cell Line of Diverse Libraries Using Quantitative High-Throughput Screening; NIH 3T3 viability, CellTiter-Glo ATP luminescence, 48-72 h; Potency, µM (highest dose often 96.7 µM), for inactives: at the top dose activity change, negative = cytotoxicity, hits mostly inhibitors; hit rate 4.3% among 94,000; AID 1345082, 2018; note: % is set by controls: 0 for no effect and ±100 for the full control effect; nearly all actives have a fitted effect of over 55% in size
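First NIH 3T3 cells are plated at 400 cells/well; next compound is pinned in; then plates incubate 48 or 72 hr at 37 °C; finally CellTiter-Glo is added and luminescence read after 10 min.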
HEK cytotox – Cytotoxic Profiling in HEK 293 Cell Line of Diverse Libraries Using Quantitative High-Throughput Screening | HEK 293 viability, ATP luminescence (CellTiter-Glo), 48-72 h | Potency, µM (series often up to 115 µM), for the others: at the highest dose activity change, negative = cytotoxicity, hits mostly inhibitors | hit rate 6.6% among 94,000; note: % is set by controls: 0 for no effect and ±100 for the full control effect; nearly all actives have a fitted effect of over 60% in size
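ATP-coupled CellTiter-Glo luminescence served as viability read-out, recorded 10 min after reagent addition at room temperature. HEK 293 cells, 250 cells/well, had been incubated with pintool-transferred compound for 48 or 72 hr at 37 degree Celsius.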
FLuc inh-1 – Firefly luciferase inhibition profiling of diverse chemical library using quantitative high-throughput screening. Luciferin 4-monooxygenase (Photinus pyralis), P08659. purified P. pyralis luciferase, luminescence, biochemical. Potency, µM (top dose mostly 115 µM), most hits filed as inhibitors. hit rate 2.5% among 76,000. AID 1347043, 2019; note: % is set by controls: 0 for no effect and ±100 for the full control effect; nearly all actives have a fitted effect of over 65% in size
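Inhibitors were tested against purified firefly luciferase in a biochemical, low-substrate format (both substrates at 10uM) and luminescence measured with a CCD imager.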
GPT2 inh – Primary qHTS assay for inhibitors of Glutamate pyruvate transaminase 2 (GPT2). AID 1671188, 2021. Potency, µM (titrated, usually from 57.7 µM), without a hit: top-dose activity change, negative = inhibition, actives largely listed as inhibitors. Alanine aminotransferase 2 (Homo sapiens), Q8TD30. Recombinant GPT2, coupled pyruvate oxidase/HRP Amplex Red fluorescence. hit rate 0.25% among 100,000; note: % is set by controls: 0 for no effect and ±100 for the full control effect; nearly all actives have a fitted effect of over 60% in size
Target sequence (Q8TD30 whole entry, looked up): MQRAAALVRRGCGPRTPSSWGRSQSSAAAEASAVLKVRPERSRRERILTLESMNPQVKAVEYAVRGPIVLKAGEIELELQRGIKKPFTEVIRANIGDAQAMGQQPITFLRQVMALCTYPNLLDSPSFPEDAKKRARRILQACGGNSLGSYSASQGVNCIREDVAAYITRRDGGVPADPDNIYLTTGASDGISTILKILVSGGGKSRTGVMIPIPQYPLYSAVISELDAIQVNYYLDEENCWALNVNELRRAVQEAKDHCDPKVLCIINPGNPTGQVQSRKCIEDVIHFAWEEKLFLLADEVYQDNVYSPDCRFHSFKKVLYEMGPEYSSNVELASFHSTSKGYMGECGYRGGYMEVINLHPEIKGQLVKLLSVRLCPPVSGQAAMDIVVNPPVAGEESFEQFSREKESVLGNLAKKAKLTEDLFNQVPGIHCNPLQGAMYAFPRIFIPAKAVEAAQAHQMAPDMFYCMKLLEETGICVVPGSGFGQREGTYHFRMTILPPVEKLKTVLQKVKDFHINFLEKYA
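Fluorescence of coupled pyruvate oxidase/HRP/Amplex Red system (50uM Amplex, 30 min, dark) reports pyruvate formed by GPT2. Enzyme reaction: 10ng/uL GPT2, 2mM L-alanine, 250uM a-KG, 30 min room temperature, pH 7.5; 50uM AOA control.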
FLuc SDR -ATP – Firefly luciferase (FLuc-C-HiBiT) SDR gain of signal screen - without ATP; shares compounds with FLuc inh-1; AID 1963318, 2024; Purified FLuc-C-HiBiT, Nano-Glo HiBiT luminescence, no ATP; hit rate 7.8% among 1,300; Potency, µM (doses to about 32.7 µM), without a hit: at the highest dose activation (signal gain), usual class: activators; note: nearly all actives have a fitted effect of over 55% in size
FLuc SDR ATP – Firefly luciferase (FLuc-C-HiBiT) SDR gain of signal screen - plus ATP; shares compounds with FLuc inh-1; purified FLuc-C-HiBiT + ATP, HiBiT complementation luminescence; Potency, µM (titrated, usually from 32.7 µM), inactives show at the top dose activation (gain of signal), actives largely listed as activators; hit rate 8.7% among 1,300; AID 1963319, 2024;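 note: signal reports ligand binding via conformational change of the enzyme rather than luciferase catalysis; % of control where 0% means no effect; nearly all actives have a fitted effect of over 55% in size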
FLuc inh-2 – Firefly luciferase (FLuc-C-HiBiT) enzymatic inhibition screen - Functional assay; shares compounds with FLuc inh-1; purified FLuc-C-HiBiT enzyme, luciferin luminescence; Potency, µM (doses to about 32.7 µM), for inactives: at the highest dose activity change, negative = inhibition, hits mostly inhibitors; hit rate 42% among 1,300; AID 1963320, 2024; note: % is set by controls: 0 for no effect and ±100 for the full control effect; nearly all actives have a fitted effect of over 70% in size
An asterisk follows results filed as active; i = inactive; ? = inconclusive; . = no result shown; [ ] = remark or other dose. A selection: hits, their analogues and other compounds. The true share with any hit is near 10%. Unless noted, calls come from the whole dose curve; as a rule, active = well fitted curve in the direction sought with a large enough effect; inconclusive = small, poorly fitted or top-dose-only effect, or another doubt; inactive = no such curve, though single readings can be large; an effect the other way counts as inactive or inconclusive. Potency is the fitted concentration of half-maximal effect.

SMILES	hNpr1 antagonist	NIH3T3 tox	HEK cytotox	FLuc inh-1	GPT2 inh	others
C=CCNC(=O)NC[C@H]1C[C@@H]2CCN1C[C@@H]2c1cc(-c2ccco2)nc(C)n1	3%[70.6 µM]	-3%[174 µM]	-9%[172 µM]	i	i
COc1ccccc1N1CCN(C[C@H]2CN3CC[C@H]2C[C@@H]3CNC(=O)Nc2cccc(SC)c2)CC1	-1%	?	?	i	i
c1cc(CN2C[C@H](c3ccc4c(c3)OCO4)[C@@H]3[C@H]2C2CCN3CC2)ccn1	0%	-25%	1%	i	-3%
COc1ccc(-c2cc([C@H]3CN4CC[C@H]3C[C@@H]4CNC(=O)c3ccc(C(C)(C)C)cc3)n(C)n2)cc1OC	1%	?	20µM*	i	-3%
Cc1nc(-c2ccco2)cc([C@H]2CN3CC[C@H]2C[C@@H]3CNC(=O)NC2CCCCC2)n1	1%[70.6 µM]	100µM*	?	i	i
COc1ccc(C(=O)NC[C@H]2C[C@@H]3CCN2C[C@@H]3c2cc(-c3ccc(F)cc3)nn2C)cc1	0%	?	?	i	2%
NC(N)=NOCC[C@H](N)C(=O)O	.	.	.	.	-21%
O=C1N(c2ccccn2)C[C@H]2CN(Cc3ccccc3)CCN12	-21%[70.6 µM]	-12%[138 µM]	-7%[172 µM]	20µM*	-1%[88.5 µM]
CC(C)NC(=O)NC[C@H]1C[C@@H]2CCN1C[C@@H]2CN1CCC(Cc2ccccc2)CC1	1%[70.6 µM]	?	50µM*	i	-3%[88.5 µM]
Cn1nc(-c2ccccc2)cc1[C@H]1CN2CC[C@H]1C[C@@H]2CNS(=O)(=O)c1cccs1	-16%[70.6 µM]	?	?	i	i
CC[C@H]1CN2CC[C@H]1C[C@@H]2CNC(=O)Nc1cccc(SC)c1	2%[70.6 µM]	-22%[174 µM]	-24%[172 µM]	i	-9%[88.5 µM]
c1nc(N2C[C@@H](c3ccc4c(c3)OCO4)[C@@H]3[C@H]2C2CCN3CC2)c2[nH]cnc2n1	0%	-10%	-6%	i	0%	FLuc SDR -ATP=13%;FLuc SDR ATP=10%;FLuc inh-2=3%
CC[C@H]1CN2CC[C@H]1C[C@@H]2COC(=O)Nc1cccc2ccccc12	-9%[70.6 µM]	50µM*	?	i	i
Cc1nc(-c2ccco2)cc([C@H]2CN3CC[C@H]2C[C@@H]3CNC(=O)C2CCCCC2)n1	?	?	?	i	i
Cc1noc(C)c1CC(=O)N1[C@H]2CC[C@@H]1c1cnc(-c3ccc(F)cc3)nc1C2	-16%	?	?	i	i
COc1cc2c(cc1Oc1ccccc1)NC(=O)C21CCN(C(=O)c2ccnn2C)CC1	?	?	71µM*	i	1%[88.5 µM]
Cc1ncccc1C(=O)N1[C@H]2CC[C@@H]1c1cnc(-c3ccc(F)cc3)nc1C2	-29%	?	?	i	i
CCN(CC)C[C@H]1CN2CC[C@H]1C[C@@H]2CNC(=O)Nc1cccc(SC)c1	-3%[70.6 µM]	40µM*	50µM*	i	1%[88.5 µM]
Cc1ccccc1Cn1cccc(C(=O)Nc2nc3ccccc3s2)c1=O	.	.	.	.	.	FLuc SDR -ATP=?;FLuc SDR ATP=?;FLuc inh-2=0.88µM*
COc1ccccc1C(=O)N1[C@H]2CC[C@@H]1c1cnc(-c3ccccc3)nc1C2	?	?	?	i	i
O=C(NC[C@H]1C[C@@H]2CCN1C[C@@H]2CN1CCCC1)c1ccco1	4%[70.6 µM]	2%[138 µM]	5%[172 µM]	i	-6%[88.5 µM]
COc1ccc(-c2cc([C@H]3CN4CC[C@H]3C[C@@H]4CNC(=O)NC3CCCCC3)n(C)n2)cc1	-1%	89µM*	?	i	i
O=C(Nc1ccccc1)Nc1ccc2n(c1=O)C[C@H]1C[C@@H]2CN(C(=O)c2ccccc2)C1	-5%[70.6 µM]	?	?	14µM*	4%[88.5 µM]	FLuc SDR -ATP=?;FLuc SDR ATP=17%[49.3 µM];FLuc inh-2=?
CC(C)(C)CC(=O)N1C[C@@H]2C[C@H](C1)c1ccc(NC(=O)Nc3cccc(F)c3)c(=O)n1C2	5%	?	?	14µM*	?	FLuc SDR -ATP=14%;FLuc SDR ATP=8%;FLuc inh-2=-15%
O=S(=O)(NC[C@H]1C[C@@H]2CCN1C[C@@H]2CN1CCC(Cc2ccccc2)CC1)c1ccc(Cl)cc1	-3%	14µM*	7.1µM*	i	1%
CN1Cc2ccccc2-n2ccnc2C12CCN(C(=O)C1CCOCC1)CC2	1%	?	-1%	i	-20%
COc1ccc(-n2cc(C3=CCN(CCN4CCOCC4)CC3)cn2)cc1	?	?	?	4.5µM*	-9%	FLuc SDR -ATP=?;FLuc SDR ATP=?;FLuc inh-2=9.9µM*
